Source: PubChem (several laboratories)
CYP2C9 activ = human CYP2C9 activators, primary screen, biochemical, luminescence | actives 1.4% (n = 96,000) | activation factor at 5 µM | Cytochrome P450 2C9 (Homo sapiens), P11712 | recombinant CYP2C9, luciferin-H conversion; stronger effect = higher value; factor 1 = untreated enzyme, 0 = blocked;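 active = activation factor of 2 or more for CYP2C9 at a 5 µM dose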;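 also: 0 = sulfaphenazole-blocked wells and 1 = vehicle-only wells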
Target sequence (P11712 whole entry, looked up): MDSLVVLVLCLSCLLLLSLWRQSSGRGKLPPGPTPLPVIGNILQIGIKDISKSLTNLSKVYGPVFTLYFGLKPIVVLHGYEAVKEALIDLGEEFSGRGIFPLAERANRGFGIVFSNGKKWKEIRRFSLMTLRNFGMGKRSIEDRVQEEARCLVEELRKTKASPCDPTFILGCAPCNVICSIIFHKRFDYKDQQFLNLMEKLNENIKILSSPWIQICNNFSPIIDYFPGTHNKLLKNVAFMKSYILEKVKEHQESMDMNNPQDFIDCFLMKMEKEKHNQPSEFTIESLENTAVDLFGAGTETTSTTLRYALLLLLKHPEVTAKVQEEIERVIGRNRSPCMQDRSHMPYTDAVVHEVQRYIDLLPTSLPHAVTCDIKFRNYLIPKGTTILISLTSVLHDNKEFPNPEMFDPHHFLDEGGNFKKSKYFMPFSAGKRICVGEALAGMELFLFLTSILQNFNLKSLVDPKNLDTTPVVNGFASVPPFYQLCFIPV
MRP1 act = H69AR viability gain despite doxorubicin, primary screen, MRP-1 activator project, H69AR cells, CellTiter-Glo; viability increase, % at 10 µM; actives 0.61% (n = 140,000); viability rescue;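 active = viability gain under doxorubicin at or above a set limit, the compound median plus 3 SD, cut at about 4.7% in these data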;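 also: MRP-1 overexpressing cells given doxorubicin 25 µM after compound pretreatment; 18-22 h compound pretreatment then 72 h with doxorubicin before readout; 0% = doxorubicin-only wells and 100% = vehicle-treated cells without doxorubicin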
CYP2C9 inh = blockers of cytochrome P450 2C9 activity – biochemical, luminescence, ADME assay, primary screen; P11712; CYP2C9 Supersomes, luciferin-H conversion; inhibition, % at 5 µM; actives 20% (n = 96,000);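 active = blocking of liver enzyme CYP2C9 beyond about 50% at 5 µM, limit read from the data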
MRP reversal = reversal of MRP1-mediated doxorubicin resistance, primary screen, H69AR cells, doxorubicin co-treatment | AID 602, 2007 | differential viability (reversal), % at 10 µM | H69AR cells + 2 uM doxorubicin, CellTiter-Glo, 72 h | actives 0.04% (n = 85,000);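 active = viability drop by adding the cancer drug above about 55%, with treated viability meeting a 40% cutoff, limit read from the data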;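 also: viability without doxorubicin minus viability with 2 µM doxorubicin for each compound; larger differential means the compound sensitizes cells more to doxorubicin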
CYP2C19 activ = human CYP2C19 activators, primary screen, biochemical, luminescence; 96,000 tested, under 10 active; recombinant CYP2C19, luciferin-H EGE luminescence; stronger effect = higher value; 0 = fully inhibited enzyme, 1 = untreated enzyme; activation factor at 5 µM; AID 1025, 2008;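 active = activation factor of at least 2 at 5 µM in the primary screen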;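 also: 0 = wells with 2.5 mM tranylcypromine and 1 = vehicle-only wells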
CYP2C19 inhib = blockers of cytochrome P450 2C19 activity – biochemical, luminescence, ADME assay, primary screen | actives 21% (n = 96,000) | CYP2C19 Supersomes, luciferin-H EGE luminescence, 30 min | P33261 | AID 778, 2007 | inhibition, % at 5 µM;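 active = CYP2C19 inhibition above a set limit at 5 µM in the primary screen, cut at about 50% in these data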;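 also: plate controls were negative control wells for no effect and 2.5 mM tranylcypromine positive control for full effect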
Numbers without * were called inactive; / = no result given. A selection: hits, their analogues and other compounds. The true share with any hit is near 21%.

SMILES | CYP2C9 activ | MRP1 act | CYP2C9 inh | MRP reversal | CYP2C19 activ | CYP2C19 inhib
O=C(Cc1nc2ccccc2[nH]1)NCc1ccco1 | 0.9 | -3 | 8 | -7 | 0.8 | 18
Cc1ccc(C(=O)C[n+]2ccc(-c3nnc4n3CCC4)cc2)cc1 | / | 1 | / | / | / | /
COc1ccc(CN2CCn3ncc(C(=O)Nc4cccc(C)c4)c3C2=O)cc1 | 1 | -2 | 3 | 2 | 1 | -4
COC(=O)C1=C(C)N(C)C(=O)NC1c1cc(Cl)c(O)c(OC)c1 (stereo unspecified) | 0.4 | 1 | 56* | 44 | 0.6 | 36
COc1ccc(S(=O)(=O)Cc2ccc(C(=O)N3CCN(Cc4ccccc4)CC3)o2)cc1 | 0.1 | -3 | 87* | 2 | 0.7 | 32
Cc1ccc(S(=O)(=O)N2C=CC(C(F)(F)F)=NCC2)cc1 | 0.9 | -1 | 6 | -4 | 0.7 | 32
CCOC(=O)CN(C(=O)Cn1nnc(-c2ccc(C)cc2)n1)C(CC)C(=O)NC1CCCC1 (stereo unspecified) | 0.7 | 4 | 30 | 1 | 0.8 | 25
Cc1ccc(Nc2c(-c3ccc(C)o3)nc3cnccn23)cc1 | 0.7 | -1 | 32 | -4 | 0.4 | 57*
O=C(c1ccco1)N1CCN(C(c2ccccc2)c2nnnn2C2CCCC2)CC1 (stereo unspecified) | / | -2 | / | 6 | / | /
Cc1ccc(C)c(C2C(C#N)=C(N)Oc3cc(C)oc(=O)c32)c1 (stereo unspecified) | / | -2 | / | / | / | /
CSc1cnn(Cc2ccccc2)c(=O)c1SCc1ccccc1 | / | -1 | / | / | / | /
CCOC(=O)c1c(NC(NC(C)=O)C(Cl)(Cl)Cl)sc(C(C)=O)c1C (stereo unspecified) | 0.5 | -5 | 54* | / | 0.6 | 38
Cc1csc(NC(=O)c2cccc(Cn3nc(C)c(Br)c3C)c2)n1 | 0.1 | 1 | 90* | -3 | 0.1 | 93*
O=C(NCc1ccco1)c1ccccc1NC(=O)C1CC(=O)N(c2ccc(Cl)cc2)C1 (stereo unspecified) | 0.3 | -1 | 68* | -8 | 0.5 | 53*
O=C(N/C=N/OCc1ccc(Cl)cc1Cl)NOCc1ncc(C(F)(F)F)cc1Cl | 0.1 | -4 | 86* | 2 | 0 | 97*
Cc1c(C(=O)N2CCOCC2)sc(NC(=O)c2ccc3c(c2)OCO3)c1C#N | 0.9 | 0 | 11 | / | 1.1 | -8
c1ccc(Cn2c(CNc3nc4ccccc4n3CCN3CCCCC3)nc3ccccc32)cc1 | / | -7 | / | -20 | / | /
COc1ccc(CCn2c(=S)[nH]c3cc(C(=O)NCc4ccco4)ccc3c2=O)cc1OC | 0.4 | -4 | 60* | 1 | 0.6 | 42
Cc1ccccc1C(=O)NC1CCN(C(=O)N2CCOCC2)CC1 | / | 3 | / | 6 | / | /
COc1cc(C(=O)Oc2ccccc2/C=N/NC(=O)c2ccc(Cl)cc2)cc(OC)c1OC | / | -2 | / | / | / | /
N#CC1(Cc2ccccc2Cl)c2ccccc2C=CN1C(=O)c1ccccc1 (stereo unspecified) | 0.2 | -2 | 84* | / | 0.1 | 91*
Cc1ccc(C(=O)NC(N2CCCC2)C(Cl)(Cl)Cl)cc1 (stereo unspecified) | 0.9 | -1 | 12 | / | 0.3 | 69*
CCC(=O)c1cc(F)c(N2CCN(S(=O)(=O)c3ccc(C)cc3)CC2)cc1C | 0.4 | 0 | 59* | 8 | 0.6 | 43
COc1ccc(NC(=O)/C(C#N)=C/c2ccc(OCc3ccccc3F)cc2)cc1 | / | -1 | / | / | / | /
CC1CCc2c(sc(NC(=O)C(=O)NCc3ccco3)c2C#N)C1 (stereo unspecified) | 0.3 | 0 | 68* | -4 | 0.9 | 13
SMILES | CYP2C9 activ | MRP1 act | CYP2C9 inh | MRP reversal | CYP2C19 activ | CYP2C19 inhib
O=C(COC(=O)CNC(=O)c1ccc(Cl)cc1)Nc1ncc(C(F)(F)F)cc1Cl | / | 2 | / | / | / | /
COc1cccc(C2CC(=O)Nc3cc(OC)c(OC)c(OC)c32)c1OC (stereo unspecified) | 0.5 | -5 | 47 | 10 | 0.4 | 63*
O=C(CN(c1ccc(F)cc1)S(=O)(=O)c1ccc2c(c1)OCCO2)N1CCOCC1 | 0.7 | -1 | 28 | -6 | 0.9 | 11
COc1ccccc1N1CCN(C(=O)c2oc3ccccc3c2C)CC1 | 1.1 | / | -10 | -30 | 0.9 | 13
COCCNC(=O)CSc1nc(N)c(NC(=O)c2ccccc2F)c(=O)[nH]1 | / | -1 | / | / | / | /
O=C(CN1C(=O)CCC1=O)Nc1nc(-c2ccc(Oc3ccccc3)cc2)cs1 | / | 1 | / | / | / | /
CCOC(=O)c1cnc(-n2nc(C)cc2C)nc1N(CC)CC | 0.2 | 0 | 79* | 5 | 0.5 | 46
Cc1ccc(-c2cnn(-c3cccc([N+](=O)[O-])c3)c2N)cc1 | 1.2 | 1 | -20 | / | 0.6 | 38
O=C(C1CCN(S(=O)(=O)c2cccc3cccnc23)CC1)N1CCn2c1nc1ccccc12 | 1.4 | 2 | -39 | 5 | 0.6 | 40
Cc1ccc(NC(=O)CN(C)c2ccc(S(=O)(=O)N3CCN(C)CC3)cn2)cc1 | 0.4 | 3 | 56* | 10 | 0.7 | 29
CCOC(=O)c1c(C)c(C(=O)N(C)C2CCCCC2)c(C)n1C | 0.5 | -1 | 48 | 0 | 0.5 | 54*
COc1cc(/C=C2\SC(N3CCc4ccccc4C3)=NC2=O)cc(OC)c1OC | / | -4 | / | / | / | /
C=CCn1c(=O)c2c(C)c(C)sc2n2c(Nc3ccccc3)nnc12 | 0.7 | -4 | 28 | -9 | 0.9 | 11
Clc1cccc(Cl)c1COn1nnc2ccccc21 | 0.7 | -2 | 30 | -29 | 0.5 | 49
COc1ccccc1NC(=O)N1CCC(C(=O)c2ccc(F)cc2)CC1 | 3.4* | 0 | -237 | / | 0.7 | 32
Cc1ccccc1S(=O)(=O)Cc1ccc(C(=O)NCc2cccnc2)o1 | 0.3 | -2 | 67* | -4 | 0 | 98*
Cc1ccc(NCc2ccccc2O)cc1 | 0.9 | -2 | 12 | -1 | 0.3 | 66*
S=C1N(c2ccccc2)C(c2cccc3ccccc23)N2CCCN12 (stereo unspecified) | 0.7 | 0 | 34 | 21 | 0.8 | 18
O=C(CN1C(=O)c2ccccc2S1(=O)=O)NCCSC1CCCCC1 | 0.8 | -1 | 24 | 13 | 0.9 | 11
CC(C)OC(=O)c1cc(NC(=O)c2nn(C)cc2Br)cc(C(=O)OC(C)C)c1 | / | -2 | / | / | / | /
O=C1NC(=O)C(c2cn(-c3ccccc3)nc2-c2ccc(F)cc2)N1 (stereo unspecified) | 0.1 | -1 | 94* | 9 | 0.8 | 21
O=C(Oc1ccc(Br)cc1C(=S)N1CCCCC1)c1cc([N+](=O)[O-])cc([N+](=O)[O-])c1 | 1 | -1 | 0 | 10 | 0.4 | 62*
O=C(NCCOC(=O)c1ccncc1)c1ccccc1 | 0.1 | -1 | 92* | -4 | 0.3 | 71*
O=C(Cn1c(=O)n(CCCCC(=O)NC2CCCC2)c(=O)c2ccccc21)NCCC1=CCCCC1 | 0.9 | -2 | 6 | / | 0.9 | 6
